The antibiotic and cytotoxicity screens of Wong et al. (2023)
About 3,300 (8.5%) of roughly 39,000 compounds were called active. For the sample, actives were picked, then their nearest neighbours and some compounds at random.

What follows are compounds tested on HepG2 (assay: cytotoxicity call (relative viability < 0.9)). Settings: 10 µM.
For `O=c1c(-c2ccc(O)cc2)coc2cc(O[C@@H]3O[C@H](CO)[C@@H](O)[C@H](O)[C@H]3O)ccc12`, the cytotoxicity call was “inactive”. For `Cc1noc(C)c1S(=O)(=O)N(C)C[C@@H]1OCCCC[C@@H](C)Oc2ccc(NC(=O)Nc3ccccc3)cc2C(=O)N([C@H](C)CO)C[C@@H]1C`, the cytotoxicity call was “inactive”. In the case of `NCc1ccncc1`, the cytotoxicity call is reported as “inactive”. With `C[C@@H]1CCCCO[C@H](CN(C)Cc2ccc(Cl)c(Cl)c2)[C@@H](C)CN([C@@H](C)CO)C(=O)c2cc(NS(=O)(=O)c3ccc(F)cc3)ccc2O1` the cytotoxicity call was “inactive”. `C[C@H]1CN([C@@H](C)CO)C(=O)c2cccc(NC(=O)c3ccncc3)c2O[C@@H]1CN(C)S(=O)(=O)c1cn(C)cn1` was tested, and the cytotoxicity call was “inactive”. `COC(=O)C1=C(C)NC(C)=C(C(=O)OCCN2CCN(C(c3ccccc3)c3ccccc3)CC2)C1c1cccc([N+](=O)[O-])c1` (configuration not stated) was tested, and the cytotoxicity call was “active”. In the case of `C[C@@H]1CN([C@H](C)CO)C(=O)c2cc(NC(=O)Nc3ccc(C(F)(F)F)cc3)ccc2O[C@@H](C)CCCCO[C@H]1CN(C)C`, the cytotoxicity call is reported as “inactive”. In the case of `COc1ccc2c3c(n(c2c1)C)[C@H](CO)N(C[C@]13CCN(CC1)C(=O)c1ccncc1)C(=O)C1CCOCC1`, the cytotoxicity call is reported as “inactive”. `C[C@H]1CN([C@@H](C)CO)C(=O)c2cc(NC(=O)Nc3ccc(C(F)(F)F)cc3)ccc2O[C@H]1CN(C)Cc1ccc(Cl)c(Cl)c1` was tested, and the cytotoxicity call was “active”. For `CCS(=O)(=O)NCC[C@H]1CC[C@@H](NS(=O)(=O)c2ccccc2C)[C@H](CO)O1`, the cytotoxicity call was “inactive”. `CC(C)NC(=O)Nc1ccc2c(c1)CC(=O)N([C@H](C)CO)C[C@H](C)[C@H](CN(C)Cc1ccc(C(=O)O)cc1)O2` was tested, and the cytotoxicity call was “inactive”. `CC(C)NCC(O)c1ccc(O)c(O)c1.Cl` (configuration not stated) was tested, and the cytotoxicity call was “active”. In the case of `COc1ccc(NC(=O)N(C)C[C@@H]2OCCCC[C@@H](C)Oc3ccc(NC(=O)Nc4cccc5ccccc45)cc3C(=O)N([C@H](C)CO)C[C@@H]2C)cc1`, the cytotoxicity call is reported as “inactive”. For `COc1ccc([Si](C)(C)[C@H]2[C@H](CC(=O)N3CCC[C@H]3CO)O[C@@]3(C(=O)N(Cc4cccc(N5C(=O)c6cccc7cccc5c67)c4)c4ccccc43)[C@@H]2C)cc1`, the cytotoxicity call was “inactive”. In the case of `C[C@H]1CCCCO[C@@H](CN(C)C(=O)Nc2cccc3ccccc23)[C@@H](C)CN([C@@H](C)CO)C(=O)c2cc(NC(=O)c3ccncc3)ccc2O1`, the cytotoxicity call is reported as “inactive”. `CCCC#Cc1cnc2c(c1)C(=O)N([C@@H](C)CO)C[C@@H](C)[C@H](CN(C)C(=O)c1ccc3c(c1)OCO3)O2` was tested, and the cytotoxicity call was “inactive”. `CCOC(=O)[C@@H](N)Cc1ccccc1` was tested, and the cytotoxicity call was “inactive”. For `COc1ccc(C(=O)Nc2ccc3c(c2)C(=O)N(C)[C@H]2CC[C@H](CC(=O)NCC4CC4)O[C@@H]2CO3)cc1`, the cytotoxicity call was “inactive”. With `Cc1noc(C)c1NC(=O)N(C)C[C@H]1OCCCC[C@@H](C)Oc2ccc(NC(=O)Nc3ccc(C(F)(F)F)cc3)cc2C(=O)N([C@H](C)CO)C[C@@H]1C` the cytotoxicity call was “inactive”. `CN(C)C(=O)C[C@@H]1CC[C@@H](NC(=O)C2CCOCC2)[C@@H](CO)O1` was tested, and the cytotoxicity call was “inactive”. `C[C@@H]1CN([C@H](C)CO)C(=O)c2cccc(NC(=O)Nc3ccc(C(F)(F)F)cc3)c2O[C@@H]1CN(C)Cc1ccc(C(=O)Nc2ccccc2N)cc1` was tested, and the cytotoxicity call was “inactive”. `C[C@@H]1CCCCO[C@H](CN(C)Cc2ccccc2)[C@@H](C)CN([C@@H](C)CO)C(=O)c2cc(NC(=O)Cc3ccccc3)ccc2O1` was tested, and the cytotoxicity call was “active”. With `O=C1O[C@@H](c2ccccc2)[C@@H](c2ccccc2)N2[C@@H](c3ccc(OCCO)cc3)[C@]3(C(=O)Nc4ccc(C#CC5=CCCCC5)cc43)[C@@H](C(=O)NC[C@H](O)c3ccccc3)[C@H]12` the cytotoxicity call was “active”. For `CC(C)CC#Cc1ccc2c(c1)O[C@@H](CN(C)C(=O)c1ccncc1)[C@H](C)CN([C@H](C)CO)S2(=O)=O`, the cytotoxicity call was “inactive”. In the case of `CC(C)NC(=O)[C@@H]1c2ccccc2C(=O)N(Cc2cc(C(F)(F)F)cc(C(F)(F)F)c2)[C@H]1c1ccc(CO)cc1`, the cytotoxicity call is reported as “inactive”. `C[C@@H]1CCCCO[C@@H](CN(C)Cc2ccc(Cl)c(Cl)c2)[C@H](C)CN([C@H](C)CO)C(=O)c2cc(NS(=O)(=O)c3ccc(F)cc3)ccc2O1` was tested, and the cytotoxicity call was “active”. With `Cc1noc(C)c1NC(=O)Nc1ccc2c(c1)C(=O)N([C@@H](C)CO)C[C@H](C)[C@H](CN(C)Cc1ccc(C(F)(F)F)cc1)O2` the cytotoxicity call was “inactive”. In the case of `C[C@H]1CN([C@@H](C)CO)C(=O)c2cc(C#Cc3ccccc3)cnc2O[C@@H]1CN(C)S(=O)(=O)c1ccccc1F`, the cytotoxicity call is reported as “inactive”. In the case of `CC(C=CC=C(C)C=CC1=C(C)C(=O)CCC1(C)C)=CC=CC=C(C)C=CC=C(C)C=CC1=C(C)C(=O)CCC1(C)C` [CANTHAXANTHIN (euglenanone) ], the cytotoxicity call is reported as “inactive”. For `O=C1c2ccccc2[C@@]2(Cc3ccccc3N(C3CC3)C2=O)[C@H](c2ccc(CO)cc2)N1Cc1ccccc1Cl`, the cytotoxicity call was “inactive”. With `C[C@@H]1CN([C@@H](C)CO)C(=O)c2cccc(NC(=O)c3ccc(-c4nccs4)cc3)c2O[C@H]1CN(C)Cc1ccc(C(F)(F)F)cc1` the cytotoxicity call was “inactive”. In the case of `Cc1ccc(S(=O)(=O)Nc2cccc3c2O[C@@H](CN(C)C(=O)Nc2cccc4ccccc24)[C@@H](C)CN([C@@H](C)CO)C3=O)cc1`, the cytotoxicity call is reported as “inactive”. For `CC(C)NC(=O)N(C)C[C@@H]1Oc2ccc(NC(=O)CCN3CCOCC3)cc2C(=O)N([C@@H](C)CO)C[C@@H]1C`, the cytotoxicity call was “inactive”. For `C[C@@H]1CCCCO[C@@H](CN(C)C(=O)Nc2ccc3c(c2)OCO3)[C@@H](C)CN([C@@H](C)CO)C(=O)c2cc(NC(=O)Nc3ccc4c(c3)OCO4)ccc2O1`, the cytotoxicity call was “inactive”. With `C[C@H]1CN([C@@H](C)CO)C(=O)c2cc(NC(=O)Nc3ccc(C(F)(F)F)cc3)ccc2O[C@@H]1CN(C)Cc1ccc(C(F)(F)F)cc1` the cytotoxicity call was “active”. In the case of `COc1cccc(OC)c1O`, the cytotoxicity call is reported as “inactive”. With `C[C@H](CO)N1C[C@H](C)[C@@H](CN(C)S(=O)(=O)c2cccs2)OCCCC[C@H](C)Oc2ccc(NS(=O)(=O)c3cn(C)cn3)cc2C1=O` the cytotoxicity call was “inactive”. For `COc1ccc(NC(=O)Nc2ccc3c(c2)C(=O)N([C@H](C)CO)C[C@H](C)[C@H](CN(C)C(=O)Nc2ccccc2)OCCCC[C@@H](C)O3)cc1`, the cytotoxicity call was “inactive”. `C[C@@H]1CCCCO[C@@H](CN(C)C(=O)Nc2cccc3ccccc23)[C@@H](C)CN([C@H](C)CO)C(=O)c2cc(NS(=O)(=O)c3cn(C)cn3)ccc2O1` was tested, and the cytotoxicity call was “inactive”. With `CC(/C=C/C(=O)NO)=C\c1ccccc1OCc1cn(-c2cccc(N(S(=O)(=O)c3ccc(C)cc3)S(=O)(=O)c3ccc(C)cc3)c2)nn1` the cytotoxicity call was “active”. With `C[C@H]1CN([C@@H](C)CO)C(=O)Cc2cc(NC(=O)Nc3cccc4ccccc34)ccc2O[C@@H]1CN(C)S(=O)(=O)c1ccc(Cl)cc1` the cytotoxicity call was “inactive”. With `O=C(Nc1ccc(-c2nc3ccc(NC(=O)c4ccccc4[N+](=O)[O-])cc3[nH]2)cc1)c1ccccc1[N+](=O)[O-]` the cytotoxicity call was “active”. For `Cc1noc(C)c1NC(=O)N(C)C[C@H]1OCCCC[C@H](C)Oc2ccc(NC(=O)C3CCCCC3)cc2C(=O)N([C@H](C)CO)C[C@@H]1C`, the cytotoxicity call was “inactive”. In the case of `C[C@@H]1CN([C@H](C)CO)C(=O)c2cc(NC(=O)NC3CCCCC3)ccc2O[C@@H](C)CCCCO[C@H]1CN(C)C(=O)Nc1ccc(C(F)(F)F)cc1`, the cytotoxicity call is reported as “inactive”. For `C[C@@H]1CCCCO[C@@H](CN(C)CC2CCCCC2)[C@@H](C)CN([C@H](C)CO)C(=O)c2cc(NC(=O)C3CCCCC3)ccc2O1`, the cytotoxicity call was “inactive”. With `NCCC1=CSC2=NCCN12` the cytotoxicity call was “inactive”. For `Cc1ccc(Cn2c3ccccc3c3ccccc32)cc1`, the cytotoxicity call was “inactive”. `C[C@H]1CN([C@@H](C)CO)C(=O)c2cc(NC(=O)Cn3cnnn3)ccc2O[C@H]1CN(C)S(=O)(=O)c1ccc(F)cc1` was tested, and the cytotoxicity call was “inactive”. For `O[C@H]1[C@H](O)[C@@H](O)[C@H]2O[C@@H]2[C@@H]1O`, the cytotoxicity call was “inactive”. In the case of `C[C@@H]1CN([C@H](C)CO)C(=O)c2cccc(NS(C)(=O)=O)c2O[C@@H]1CN(C)S(=O)(=O)c1ccccc1`, the cytotoxicity call is reported as “inactive”. In the case of `COc1ccc(S(=O)(=O)Nc2ccc3c(c2)CC(=O)N([C@H](C)CO)C[C@@H](C)[C@H](CN(C)S(=O)(=O)c2cccs2)O3)cc1`, the cytotoxicity call is reported as “inactive”. In the case of `NC(=O)Cn1c(=O)c2ccccc2n(CC(N)=O)c1=O`, the cytotoxicity call is reported as “inactive”. With `C[C@@H]1CN([C@H](C)CO)C(=O)Cc2cc(NC(=O)Nc3cccc4ccccc34)ccc2O[C@H]1CN(C)C(=O)Nc1ccc(C(F)(F)F)cc1` the cytotoxicity call was “inactive”. With `C[C@H]1CN([C@@H](C)CO)S(=O)(=O)c2ccc(C#Cc3ccncc3)cc2O[C@@H]1CN(C)C(=O)C1CCC1` the cytotoxicity call was “inactive”. For `O=C(C[C@H]1C[C@@H]2c3cc(NS(=O)(=O)c4ccc(F)cc4)ccc3O[C@@H]2[C@@H](CO)O1)NCc1cccnc1`, the cytotoxicity call was “inactive”. For `C[C@@H]1CN([C@@H](C)CO)C(=O)Cc2cc(NC(=O)CCCCCC(=O)Nc3ccccc3N)ccc2O[C@@H]1CN(C)C(=O)Nc1ccc(C(F)(F)F)cc1`, the cytotoxicity call was “inactive”. In the case of `O=C1N[C@@H]2[C@@H]1[C@H]1C=C[C@H]2C1`, the cytotoxicity call is reported as “inactive”. For `C[C@H](CO)N1C[C@H](C)[C@H](CN(C)C(=O)Nc2ccc(C(F)(F)F)cc2)OCCCC[C@H](C)Oc2ccc(NS(=O)(=O)c3ccc(Cl)cc3)cc2C1=O`, the cytotoxicity call was “active”. With `COc1ccc(C(=O)c2ccccc2O)c(O)c1` the cytotoxicity call was “inactive”. With `CC(C)NC(=O)Nc1ccc2c(c1)CC(=O)N([C@@H](C)CO)C[C@@H](C)[C@@H](CN(C)S(=O)(=O)c1cccs1)O2` the cytotoxicity call was “active”. In the case of `Cc1ccc(S(=O)(=O)N(C)C[C@H]2OCCCC[C@@H](C)Oc3ccc(NC(=O)C4CCCCC4)cc3C(=O)N([C@H](C)CO)C[C@@H]2C)cc1`, the cytotoxicity call is reported as “active”. With `CCS(=O)(=O)N1C[C@]2(CCN(CC2)C(=O)c2cccnc2)c2c(n(c3cc(ccc23)OC)C)[C@@H]1CO` the cytotoxicity call was “inactive”. With `C[C@H]1CN([C@@H](C)CO)C(=O)c2cccc(NS(=O)(=O)c3ccccc3)c2O[C@H]1CN(C)Cc1ccc(-c2ccccc2)cc1` the cytotoxicity call was “inactive”. With `COc1ccc(S(=O)(=O)N(C)C[C@@H]2Oc3c(NS(=O)(=O)c4cn(C)cn4)cccc3C(=O)N([C@H](C)CO)C[C@H]2C)cc1` the cytotoxicity call was “inactive”. For `C[C@@H]1CCCCO[C@@H](CN(C)S(=O)(=O)c2cn(C)cn2)[C@H](C)CN([C@@H](C)CO)C(=O)c2cc(NC(=O)Nc3cccc4ccccc34)ccc2O1`, the cytotoxicity call was “inactive”. `CCS(=O)(=O)N1C[C@]2(C1)CN([C@@H](CO)c1[nH]c3cc(ccc3c12)OC)C(=O)Nc1c(noc1C)C` was tested, and the cytotoxicity call was “inactive”. `CC(=O)OCCNC(=O)c1cccnc1` was tested, and the cytotoxicity call was “inactive”.
